Results on 66 compounds are retold here after PMC6919601, “Identification of Plasmodium dipeptidyl aminopeptidase allosteric inhibitors by high throughput screening” (PLoS ONE, 2019).

Out of some 110,000 compounds screened, about 230 (0.21%) showed an effect of 50% or more. What follows is part of a selection rich in strong results, with near analogues and random picks from the rest.
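Also: 30 min substrate incubation versus DMSO and 10 µM JCP410 controls.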

Sequence of DPAP1 (Q8IIJ9 whole entry, looked up): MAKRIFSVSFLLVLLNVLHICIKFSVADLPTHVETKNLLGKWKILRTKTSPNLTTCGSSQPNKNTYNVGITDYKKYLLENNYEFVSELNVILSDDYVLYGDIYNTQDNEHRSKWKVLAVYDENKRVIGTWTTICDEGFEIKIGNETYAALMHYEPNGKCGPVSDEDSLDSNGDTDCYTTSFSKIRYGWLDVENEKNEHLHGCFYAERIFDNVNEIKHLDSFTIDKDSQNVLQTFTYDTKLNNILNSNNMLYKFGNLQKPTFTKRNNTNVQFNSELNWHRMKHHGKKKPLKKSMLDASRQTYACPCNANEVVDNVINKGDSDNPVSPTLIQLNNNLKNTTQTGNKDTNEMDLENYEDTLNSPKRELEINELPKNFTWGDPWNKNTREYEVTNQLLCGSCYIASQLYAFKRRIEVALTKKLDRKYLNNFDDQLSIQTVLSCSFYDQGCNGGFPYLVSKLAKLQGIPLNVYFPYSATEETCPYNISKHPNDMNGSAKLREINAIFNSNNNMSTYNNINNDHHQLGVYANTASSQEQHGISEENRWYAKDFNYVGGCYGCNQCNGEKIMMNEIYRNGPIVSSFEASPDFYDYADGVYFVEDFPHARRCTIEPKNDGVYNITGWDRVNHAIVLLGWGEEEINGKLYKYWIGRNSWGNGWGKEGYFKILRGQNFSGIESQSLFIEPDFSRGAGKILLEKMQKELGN

This assay has as its target DPAP1 (Plasmodium falciparum, UniProt Q8IIJ9). The experiment in a line: primary screen, percent inhibition; read by cleavage of a fluorogenic dipeptide substrate; higher = more effect of the substance. Set-up: species or system P. falciparum D10 trophozoite lysates; single well.
`Cc1oc2c(C)c3oc(=O)c(CC(=O)N4CCOCC4)c(C)c3cc2c1-c1ccccc1`: the “% Inhibition @ 10 uM” value is 2.54%. With `CCOc1ccc(C2c3c(-c4ccccc4O)n[nH]c3C(=O)N2Cc2ccco2)cc1OC` (stereo not drawn) the figure was 0.366%; with `COc1ccc(C(=O)CCN(C)C)cc1`, 3.82%; with `CS(=O)(=O)c1sc2nc(-c3ccc(Br)cc3)cc(-c3ccccc3)c2c1N`, -1.93%. With `COc1ccc2nc3sc(C(=O)NCCN(C)Cc4ccccc4)cc3cc2c1` the figure was -2.12%; with `CN(C)c1ccc(NC(=O)C23CC4CC(C2)CC(n2cnc(Cl)n2)(C4)C3)cc1`, -0.305%; with `O=C(CSc1ccc(-c2cccs2)nn1)N1CCOCC1`, 5.85%. As for `CCN(C(=O)CCc1ccccc1)c1nc(-c2ccccc2)cs1`, the “% Inhibition @ 10 uM” value is on record as -0.426%. With `Cc1nc2c(c(C)c1CCC(=O)N1CCC(N3CCCCC3)CC1)c(=O)n(C)c(=O)n2C` the figure was -6.91%. With `CN1CCN(C(=O)Cn2ncc3c4ccccc4n(C)c3c2=O)CC1` the figure was 1.41%; with `Cc1sc(NC(=O)COc2ccc(F)cc2F)c(C#N)c1C`, 93.9%. With `CCOc1ccc(C(=O)CCN(C)C)cc1` the figure was -1.25%; with `CCSc1nc(-c2cccs2)cc(C(F)(F)F)c1C#N`, 82.6%; with `N#Cc1c(C(F)(F)F)cc(-c2cccs2)nc1SCC(=O)O`, 9.42%. For `CC1CCc2c(sc(NC(=O)C(C)Oc3cccc(Cl)c3)c2C(N)=O)C1` (stereo not drawn), the “% Inhibition @ 10 uM” value is reported as 2.45%.

For the compound `COc1ccccc1Oc1ccc(S(=O)(=O)Nc2cccc(C(C)=O)c2)cc1`, the “% Inhibition @ 10 uM” value is 67.2%. Take `CN1CCN(C(=O)Cn2nc(-c3ccc(Cl)cc3)c3ccccc3c2=O)CC1`: the “% Inhibition @ 10 uM” value worked out at 2.95%. `COc1ccc(Br)cc1C1C(C#N)=C(N)Oc2[nH]nc(-c3ccc4c(c3)OCO4)c21` (stereo not drawn): the “% Inhibition @ 10 uM” value is given as 3.99%. With `COc1ccc(-n2c3c(c(=O)[nH]c2=O)C(NC(=O)c2ccc(F)cc2)(C(F)(F)F)C(=O)N3)cc1` (stereo not drawn), the “% Inhibition @ 10 uM” value is given as 3.57%. Then `CC(Oc1cccc(Cl)c1)C(=O)Nc1sc2c(c1C(N)=O)CCCCC2` (stereo not drawn), with 61.2%.

As for `CN1CCN(C(=O)c2ccc(-c3ccccc3)cc2)CC1`, the “% Inhibition @ 10 uM” value came out at 2.6%. With `N#CC1=C2SCN(Cc3cccnc3)CN2C(=O)CC1c1ccc(F)cc1` (stereo not drawn) the figure was 55.3%; with `Cc1ccc(CNC(=O)C2CCCN(S(=O)(=O)c3cccc4nonc34)C2)cc1` (stereo not drawn), -0.668%. For the compound `COc1ccc(CNC(=O)c2noc3c2COc2ccc(C)cc2-3)cc1`, the “% Inhibition @ 10 uM” value was -3.17%. For the compound `N#CC1=C2SCN(C3CCCCC3)CN2C(=O)CC1c1ccccc1F` (stereo not drawn), the “% Inhibition @ 10 uM” value was found to be 37.8%. For `COc1cc(C2C(C#N)=C(N)OC3=C2C(=O)CCC3)cc(OC)c1OC` (stereo not drawn), the “% Inhibition @ 10 uM” value amounted to 0.687%. With `Cc1cc(Cl)ccc1N(CC(=O)Nc1ccc2c(c1)OCO2)S(=O)(=O)c1ccccc1` the figure was 8.03%; with `COc1ccc(C(=O)/C=C/c2ccco2)cc1`, 60.2%. With `CCOC(=O)N1CCC(NS(=O)(=O)c2c(C)nc3scc(C)n3c2=O)CC1` the figure was -8.17%.

As for `CCC(C)C(NCCC(=O)c1ccc(Br)cc1)C(=O)O` (stereo not drawn), the “% Inhibition @ 10 uM” value is given as -7.23%. Then `CCSc1nc(=O)n(-c2ccccc2)c(C)c1C(C)=O`, with -5.51%; and `N#CC1=C2SCN(C3CCCC3)CN2C(=O)CC1c1cccs1` (stereo not drawn), with 48.2%. With `CC(C)CC(NC(=O)N1CCC(N2CCCCC2)CC1)C(=O)NCC#N` (stereo not drawn) the figure was -0.972%. With `NC(=O)C1CCN(C(=O)COCc2cc(-c3ccc4c(c3)OCO4)on2)CC1` the figure was -4.1%; with `Cn1c(=O)c2c(nc(CN3CCc4ccccc4C3)n2Cc2ccccc2)n(C)c1=O`, -0.499%. On to `CC1(C)Cc2c(sc3[nH]c(=S)[nH]c(=S)c23)CO1`, for which the “% Inhibition @ 10 uM” value is 15%. Then `CC(=O)Nc1sc2c(c1C(N)=O)CCCCCC2`, with 2.65%; and `O=C1C(c2ccccc2)=C(c2ccccc2)C(=O)N1O`, with 3.25%.

As to `Cc1nn(C)cc1CN(C)C(=O)c1cc2nc(-c3ccccc3)cc(C(F)(F)F)n2n1`, the “% Inhibition @ 10 uM” value was 4.59%. Turning to `COCCCNC(=O)c1noc2c1COc1ccccc1-2`, the “% Inhibition @ 10 uM” value turned out to be 84.2%. With `COc1ccc(OC)c(C2CC(=O)N3CN(Cc4ccco4)CSC3=C2C#N)c1` (stereo not drawn) the figure was 6.87%; with `COc1ccccc1-c1coc2cc(OCC(=O)O)ccc2c1=O`, -1.92%; with `O=S(=O)(NC1CCc2ccccc21)c1ccc(-n2cnnn2)cc1` (stereo not drawn), -1.07%. With `O=C1N=C(N2CCN(Cc3ccccc3)CC2)S/C1=C\c1ccccc1` the figure was -2.82%; with `CCCOc1ccc(C(=O)CCNC(C(=O)O)C(C)C)cc1` (stereo not drawn), 2.8%. With `Oc1c2nc(S)nc-2cnn1-c1ccccc1` the figure was 87.4%; with `CC12CC3CC(C)(C1)CC(OCCNC(=O)c1noc4c1COc1ccccc1-4)(C3)C2`, 49%; with `Cc1cc2c(c(S)n1)C(=O)O/C2=C\c1c[nH]nc1-c1ccc(F)cc1`, 26%.

On to `CC(Sc1nc(-c2cccnc2)ccc1C#N)C(=O)O` (stereo not drawn), for which the “% Inhibition @ 10 uM” value was -3.63%.

Regarding `CN(CC(=O)NC1CCCCCC1)S(=O)(=O)c1ccc(F)cc1`, the “% Inhibition @ 10 uM” value is recorded as 3.17%. Then `Cc1ccc(-c2cc(C(F)F)n3ncc(C(=O)N4CCc5ccccc5C4)c3n2)cc1`, with 0.778%. For `Clc1ccc(-c2nn3c(C4COc5ccccc5O4)nnc3s2)cc1` (stereo not drawn), the “% Inhibition @ 10 uM” value was found to be 53.7%.

Take `Sc1nc(-c2ccccc2)cn1-c1ccccc1`: the “% Inhibition @ 10 uM” value came to 37.1%. As for `CCn1c2ccc(OC)cc2c2nnc(S)nc21`, the “% Inhibition @ 10 uM” value was 79.3%. With `Cc1ccc(S(=O)(=O)N2CCCN(S(=O)(=O)c3ccc(C)c(C)c3)CC2)cc1C` the figure was 22.6%; with `Cc1ccc2nc3c(cc(C(=O)NCC4CCCO4)c(=N)n3CCc3ccccc3)c(=O)n2c1` (stereo not drawn), 0.279%.

Take `c1ccc2c(Cc3c[nH]c4ccccc34)c[nH]c2c1`: the “% Inhibition @ 10 uM” value is on record as -0.0372%. On to `O=C1/C(=C/c2ccc3nccnc3c2)CCC1C1CCCC1` (stereo not drawn), for which the “% Inhibition @ 10 uM” value worked out at 66.2%. With `Cc1cc(C)c2c(=O)n(CC(=O)NCc3ccc4c(c3)OCO4)sc2n1` the figure was 12%; with `CCOc1ccc(N2C(=O)C3C(C(C)=O)=NN(c4ccccc4Cl)C3C2=O)cc1` (stereo not drawn), -0.0619%. With `Cc1c(C(=O)Nc2nc3c(s2)CCCC3)oc2ccccc12` the figure was -2.85%. Then `O=C1NC(=O)c2c1cc1c3c2C2C=CCC2CN3CC2CC=CC12` (stereo not drawn), with 64.9%; and `CCCCNC(=O)C(CC)n1nc(C)c2sc3ccccc3c2c1=O` (stereo not drawn), with -2.61%. For the compound `CCOc1ccc(/C=C(\NC(=O)c2ccc(C)cc2)C(=O)Nc2cccc(O)c2)cc1`, the “% Inhibition @ 10 uM” value turned out to be 4.67%. With `COc1ccccc1-c1nn2c(C3COc4ccccc4O3)nnc2s1` (stereo not drawn) the figure was 7.5%.

In the case of `Cc1cccc(NC(=O)C2CC3CCC2C3)n1` (stereo not drawn), the “% Inhibition @ 10 uM” value amounted to -2.66%.
